The panel holds about 83,000 compounds, 20% with a hit somewhere; the sample as a whole holds those more often.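 Note: values are percent growth. 100 is the growth of untreated cells, values between 100 and 0 indicate rising inhibition; between -100 and 0 indicates cell death.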 A number with no mark means an inactive call. Activity calls are given as the source filed them. Rule for the calls: active = growth percent below 10; inactive = the rest.
Assays:
Assay in all cases: NCI-60 one-dose screen, 48 h (100 = growth as untreated, 0 = no growth, -100 = all killed)
Settings in all cases: 10 µM unless noted
T-47D breast = test system: T-47D breast
BT-549 breast = test system: BT-549 breast
MDA-MB-435 melanoma = test system: MDA-MB-435 melanoma
SW-620 colon = test system: SW-620 colon
MCF7 breast = test system: MCF7 breast
HCT-116 colon = test system: HCT-116 colon
HCC-2998 colon = test system: HCC-2998 colon
KM12 colon = test system: KM12 colon

| SMILES | growth (T-47D breast) | growth (BT-549 breast) | growth (MDA-MB-435 melanoma) | growth (SW-620 colon) | growth (MCF7 breast) | growth (HCT-116 colon) | growth (HCC-2998 colon) | growth (KM12 colon) |
| --- | --- | --- | --- | --- | --- | --- | --- | --- |
| Cn1c(=O)cc(NC(=O)CN2CCN(c3cc4c(cc3F)c(=O)c(C(=O)O)cn4C3CC3)CC2)[nH]c1=O | 107% | 105% | 101% | 99.3% | 94.2% | 103% | 100% | 101% |
| CCCCOc1ccc(/C=C2/SC(N3CCCC3)=NC2=O)cc1 | 65.9% | 90.9% | 95.6% | 99.9% | 107% | 92.2% | 109% | 99.5% |
| CC1CN(c2oc(-c3ccccc3)nc2C#N)CC(C)O1 (stereo not given) | 94.7% | 99.4% | 103% | 104% | 77.1% | 104% | 110% | 103% |
| COc1ccc(S(=O)(=O)n2cc(C(=O)C(=O)Nc3ccncc3)c3ccccc32)cc1F | 67.9% | 77% | 58% | 83.3% | 69.8% | 69.5% | 73.5% | 75% |
| Clc1ccc2c(NC3CCC(NC4CCCCC4)CC3)ccnc2c1 (stereo not given) | 48.1% | 86.8% | 26.8% | 32.7% | 37.8% | 35.8% | 65.2% | 67.2% |
| CCCC(=O)Oc1ccc(/C(=C(\C)c2ccccc2)c2ccc(OCCN(CC)CC)cc2)cc1 | 46.8% | 78.7% | 73.3% | 84.5% | 34.5% | 47.8% | 83.2% | 79.5% |
| O=c1cc/c(=N\Nc2ccccc2)c(=O)/c1=N/Nc1ccccc1 | 92.8% | 102% | 126% | 98.6% | 78.4% | 90.1% | 99% | 94.1% |
| COc1ccc(NC(=O)c2c(Nc3ccc(OC)cc3OC)n[nH]c2N)c(OC)c1 | 83% | 93.7% | 95.2% | 102% | 76.4% | 90.1% | 107% | 102% |
| OCCCCCCNc1ncnc2cc(Cl)ccc12 | 72% | 87.1% | 109% | 103% | 97.8% | 81.9% | 106% | 99.7% |
| COC1=C(OC)C(=O)C(CCCCCCCCCC[P+](c2ccccc2)(c2ccccc2)c2ccccc2)=C(C)C1=O | -59% (active) | -78.9% (active) | -82.6% (active) | -13.2% (active) | -49.9% (active) | 6.18% (active) | -18.3% (active) | -37.5% (active) |
| O=C(/C=C\c1cccc([N+](=O)[O-])c1)/C=C/c1cccc([N+](=O)[O-])c1 | 97.9% | 88.9% | 36.7% | 18.9% | 19% | -31.2% (active) | 97% | -7.25% (active) |
| C=C(C)[C@@H]1C[C@H](O)Cc2cc(F)ccc2N1 | 95.6% | 98.1% | 97.7% | 91.9% | 103% | 92.9% | 118% | 106% |
| Cc1csc(NC(c2ccc(Br)cc2)c2c(C)nc3ccccn23)n1 (stereo not given) | 75.6% | 90.7% | 97.7% | 88.1% | 83.3% | 59.8% | 117% | 97.7% |
| COc1ccc(CN2CCc3c(Sc4ccccc4)nc(N)nc3C2=O)c(OC)c1 | 33.9% | 23.4% | 60.6% | 81.2% | 43.7% | 42.7% | 86.2% | 84.9% |
| CC(C)c1ccc2occ(C=C3C(=O)NC(=O)NC3=O)c(=O)c2c1 | 83.5% | 92.4% | 105% | 91.6% | 80.8% | 76.5% | 93.7% | 117% |

Reference: PubChem BioAssay (NCI)
